22 molecules from PubChem BioAssay (Tox21) can be followed below.

Experiment [1] can be described thus: qHTS assay to identify small molecule agonists of H2AX (AID 1224845; active = well fitted activation curve with a large enough effect in the signal ratio in the repeat runs, not every such curve was filed as active; the % refers to the signal ratio). In short, it runs like this:
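Wild-type CHO-K1 cells plated overnight, then exposed 3 hr at 37C to compounds at 15 concentrations (0.76% DMSO). Lysed, then HTRF anti-pH2AX(S139)-cryptate/anti-H2AX-d2 detection after 24 hr at room temperature; emissions 665 and 620 nm.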
(In general: Quantitative high-throughput screening tests each substance at several concentrations.)

Experiment [2] is described as follows: qHTS assay to identify small molecule agonists of H2AX - cell viability counter screen (AID 1224847; calls by dose curve; note: nearly all actives have a fitted effect of over 30% in size; note: potency is the fitted concentration of half-maximal effect). In short, it runs like this:
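After overnight plating of 1000 CHO-K1 cells per well, a 15-concentration compound series was applied for 3 hr at 37C. Luminescence from CellTiter-Glo, read following 30 min at room temperature, reflected cell viability.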

Experiment [3] in a line: qHTS RealTime-Glo MT Cell Viability Assay in HepG2 cells - 24 hour (AID 1224867). Note: nearly all actives have a fitted effect of over 50% in size. Note: potency is the fitted concentration of half-maximal effect. In short, it runs like this: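 Real-time, nonlytic viability: 600 HepG2 cells/well mixed with NanoLuc enzyme plus prosubstrate; 5 h settle, compound (DMSO) added by pintool; luminescence monitored over 40 h at 37 C.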
Experiment [4] in a line: qHTS RealTime-Glo MT Cell Viability Assay in HEK293 cells - 32 hour (AID 1224868). Note: nearly all actives have a fitted effect of over 50% in size. Note: potency is the fitted concentration of half-maximal effect. In short, it runs like this: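 Cells + reagent dispensed (600 cells/well, HEK293) → 5 h at 37 C/5% CO2 → 23 nL compound in DMSO pinned → 40 h at 37 C → luminescence read at 0, 8, 16, 24, 32, 40 h.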
A short description of experiment [5]: A CellTox Green Cytotoxicity Assay to monitor cytotoxicity in HEK293 cells - 0 hour (AID 1224869). Note: nearly all actives have a fitted effect of over 50% in size. Note: potency is the fitted concentration of half-maximal effect. In short, it runs like this: (§1)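 Fluorescence from a DNA-binding dye excluded by viable cells was measured repeatedly in the same HEK293 wells (600 cells/well) during continuous compound exposure at 37 C. Each assay gives one read point: 0, 8, 16, 24, 32 or 40 h.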

A short description of experiment [6]: qHTS RealTime-Glo MT Cell Viability Assay in HepG2 cells - 40 hour (AID 1224870). Note: nearly all actives have a fitted effect of over 50% in size. Note: potency is the fitted concentration of half-maximal effect. In short, it runs like this:
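HepG2 cells mixed with RealTime-Glo MT reagents (NanoLuc plus cell-permeant prosubstrate) were seeded at 600 cells/well, incubated 5 h at 37 C/5% CO2, then pinned with compounds in DMSO; nonlytic luminescence tracked viability during 40 h treatment.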

The nature of experiment [7]: A CellTox Green Cytotoxicity Assay to monitor cytotoxicity in HEK293 cells - 40 hour (AID 1224871). Note: nearly all actives have a fitted effect of over 45% in size. Note: potency is the fitted concentration of half-maximal effect. In short, it runs like this: as §1
A short description of experiment [8]: qHTS assay to identify small molecule agonists of the estrogen related receptor (ERR) signaling pathway from Tox21 library (AID 1224849; calls by dose curve; note: nearly all actives have a fitted effect of over 15% in size). The settings on record: ERR reporter cell line, ONE-Glo luciferase, 18 h. In short, it runs like this:
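Luminescent agonist read-out (One-Glo, 30-minute room-temperature incubation) following 18-hour compound treatment at 37 C of the ERR cell line, which had been plated 6 hours before dosing.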

Experiment [9] in a line: qHTS assay to identify small molecule antagonists of the estrogen related receptor (ERR) signaling pathway from Tox21 library (AID 1224848). Note: nearly all actives have a fitted effect of over 50% in size. Note: potency is the fitted concentration of half-maximal effect. In short, it runs like this: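 Tox21 10K compounds in DMSO tested for ERR pathway antagonism in NTP's ERR cell line; 18 h, 37 C exposure; ONE-Glo luminescence.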

Values joined by “and” are separate entries in the source; they are usually repeats but may differ in a detail not shown here. Identical values can stand only once. Records with an inconclusive call do not appear. Where a structure was tested more than once in an assay, its records may differ in their call. Active and inactive are the calls of the source. Unless noted, calls come from the whole dose curve; as a rule, active = well fitted curve in the direction sought with a large enough effect in the repeat runs; inconclusive = weak or mixed curves; inactive = no such curve, though single readings can be large; an effect the other way counts as inactive or inconclusive.
% is set by controls: 0 for no effect and ±100 for the full control effect.

As for `NNCCc1ccccc1`, the Potency entry in [1], in experiment [2], in experiment [3], in [4], in experiment [5] and in [6] was “inactive” throughout. Further, the Potency entry in [7] is “inactive”.

`CC(=O)N[C@@H](CS)C(=O)O`: the Potency result in [1], in experiment [2], in [3], in [4], in [5] and in experiment [6] was “inactive” throughout. Also, in experiment [7], the Potency entry was “inactive”.

As for `CC(N)=O`, the Potency result in experiment [1], in experiment [2], in experiment [3], in experiment [4], in experiment [5] and in experiment [6] was “inactive” each time. Further, the Potency entry in experiment [7] is “inactive”.

Take `O=C(O)c1cc(Cl)cc(Cl)c1`: the Potency entry in experiment [1], in [2], in [3], in [4], in [5] and in experiment [6] was “inactive” throughout. In addition, the Potency entry in [7] is “inactive”. Moreover, in experiment [8] (at 92.4 µM (top of the series)), the activity change, positive = activation is -3.61% (inactive).

Turning to `Oc1c(Cl)cc(Cl)cc1Sc1cc(Cl)cc(Cl)c1O`, the Potency result in experiment [1], in experiment [3] and in experiment [6] was “inactive” each time. The activity change, positive = activation in experiment [8] (at 42.5 µM (top of the series)) is -52.3% (inactive); in [8] (at 92.4 µM (top of the series)), -60.8% (inactive) and -52.2% (inactive) and -57.2% (inactive). Moreover, the Potency was 19.5 µM (active) and 15.5 µM (active) in [4]; “inactive and 27.5 µM (active)” in experiment [5]; 49.1 µM (active) and 43.6 µM (active) and inactive in experiment [7].

For `Clc1ccc2c(c1)C(N1CCNCC1)=Nc1ccccc1O2`, the Potency result in [1], in [2] and in experiment [5] was “inactive” in each case. In addition, the Potency in [3] was 54.9 µM (active); in experiment [4] it was 43.6 µM (active) and 26.8 µM (active); in [6] it was 54.9 µM (active); in [7], 26.8 µM (active).

For `CO[Si](OC)(OC)c1ccccc1`, the Potency result in experiment [1], in experiment [3], in [4], in experiment [5], in experiment [6] and in experiment [7] was “inactive” in each case. For the same molecule, the activity change, positive = activation in experiment [8] (at 92.4 µM (top of the series)) was 18% (inactive).

`Cc1scc2c1N(C(=O)CN1CCN(C)CC1)c1ccccc1NC2=O`: the Potency entry in experiment [1], in experiment [2], in experiment [3], in experiment [4], in [5] and in experiment [6] was “inactive” throughout. In addition, in experiment [7], the Potency result is “inactive”.

In the case of `CCCCCC(=O)O[C@]1(C(C)=O)CC[C@H]2[C@@H]3CCC4=CC(=O)CC[C@]4(C)[C@H]3CC[C@@]21C`, the Potency result in experiment [1], in [3], in experiment [5], in experiment [6] and in experiment [7] was “inactive” each time. In addition, the activity change, positive = activation in experiment [8] (at 42.5 µM (top of the series)) is -35.8% (inactive); in experiment [8] (at 92.4 µM (top of the series)), -61% (inactive). For the same molecule, in [4], the Potency is 24.4 µM (active).

On to `Cc1ccc(-c2cc(C(F)(F)F)nn2-c2ccc(S(N)(=O)=O)cc2)cc1`, for which the Potency result in experiment [1] and in [5] was “inactive” each time. Moreover, the Potency in [9] is 27.2 µM (active) and 61.1 µM (active); in [3], 48.8 µM (active) and 49 µM (active); in experiment [4] it was 38.7 µM (active) and 30.9 µM (active); in experiment [6], 49 µM (active) and inactive; in experiment [7], 54.7 µM (active) and 54.9 µM (active) and inactive. Also, the activity change, positive = activation is -20.4% (inactive) in experiment [8] (at 42.5 µM (top of the series)); -66.1% (inactive) and -48.6% (inactive) in [8] (at 92.4 µM (top of the series)).

As for `CC(C)(C)c1ccccc1`, the Potency result in [1], in experiment [2], in [3], in [4], in experiment [5] and in experiment [6] was “inactive” each time. Also, the Potency entry in [7] is “inactive”. Also, in experiment [8] (at 92.4 µM (top of the series)), the activity change, positive = activation was 0.862% (inactive).

For `Nc1ccc2cc3ccccc3cc2c1`, the Potency entry in experiment [1], in experiment [2], in experiment [3], in experiment [4], in [5] and in experiment [6] was “inactive” in each case. In experiment [7], the Potency result was “inactive”.

On to `CCn1cc(C(=O)O)c(=O)c2cc(F)c(N3CCNC(C)C3)c(F)c21` (stereo not given), for which the Potency entry in experiment [1], in experiment [2], in experiment [9], in [3], in experiment [4] and in [5] was “inactive” in each case. Moreover, the Potency result in experiment [6] and in [7] was “inactive” in each case. In [8] (at 42.5 µM (top of the series)), the activity change, positive = activation is 3.97% (inactive).

As for `NCCCCCC(=O)O`, the Potency result in [1], in [2], in [3], in experiment [4], in experiment [5] and in experiment [6] was “inactive” in each case. The Potency entry in experiment [7] was “inactive”.

For `CC(=O)O[C@]1(C(C)=O)CC[C@H]2[C@@H]3C[C@H](C)C4=CC(=O)CC[C@]4(C)[C@H]3CC[C@@]21C`, the Potency result in experiment [1], in experiment [2], in [3], in [5] and in experiment [6] was “inactive” in each case. The Potency in experiment [4] was 19.5 µM (active) and 10.7 µM (active); in [7], 48.9 µM (active) and inactive.

On to `Cc1cc(OCCOCC[N+](C)(C)Cc2ccccc2)ccc1C(C)(C)CC(C)(C)C`, for which the Potency result in [1] and in experiment [5] was “inactive” in each case. The Potency in [2] is 100 µM (active) and 55.2 µM (active); in experiment [3] it was 15.4 µM (active) and 10.7 µM (active); in [4] it was 10.9 µM (active) and 7.56 µM (active); in experiment [6] it was 12.2 µM (active) and 8.49 µM (active); in experiment [7], 21.7 µM (active) and 23.9 µM (active). In addition, the activity change, positive = activation was -54.7% (inactive) in experiment [8] (at 42.5 µM (top of the series)) and -79.5% (inactive) in [8] (at 92.4 µM (top of the series)).

With `CCN(CC)c1ccc2c(C)cc(=O)oc2c1`, the Potency result in experiment [1], in [2], in [3], in experiment [5], in [6] and in experiment [7] was “inactive” each time. For the same molecule, the Potency in [4] was 34.9 µM (active).

Regarding `Cc1c(O)cccc1C(=O)N[C@@H](CSc1ccccc1)[C@H](O)CN1C[C@H]2CCCC[C@H]2C[C@H]1C(=O)NC(C)(C)C`, the Potency entry in [1], in experiment [5] and in experiment [7] was “inactive” throughout. Moreover, the Potency in experiment [2] is 49.2 µM (active); in [4], 19 µM (active). In addition, the activity change, positive = activation in experiment [8] (at 42.5 µM (top of the series)) is -54.6% (inactive); in experiment [8] (at 92.4 µM (top of the series)) it was -64.1% (inactive).

Turning to `NC(=Nc1ccccc1)Nc1ccccc1`, the Potency entry in [1], in experiment [2], in experiment [3], in experiment [5], in experiment [6] and in experiment [7] was “inactive” in each case.

Consider `CC1COC(=O)O1` (stereo not given), for which the Potency entry in experiment [1], in experiment [2], in experiment [3], in [4], in experiment [5] and in [6] was “inactive” each time. For the same molecule, the Potency result in experiment [7] is “inactive”. Further, the activity change, positive = activation in experiment [8] (at 92.4 µM (top of the series)) was 4.88% (inactive) and 5.46% (inactive).

As for `CC1=C(C=O)C(C)(C)CC=C1`, the Potency result in experiment [1], in experiment [3], in experiment [4], in experiment [5], in experiment [6] and in [7] was “inactive” in each case. In addition, the activity change, positive = activation in experiment [8] (at 92.4 µM (top of the series)) is 0.302% (inactive).

In the case of `CCCCN(CCO)CCCC`, the Potency entry in [1], in experiment [2], in [3], in experiment [4], in experiment [5] and in experiment [6] was “inactive” each time. Moreover, in experiment [7], the Potency entry is “inactive”. Besides, the activity change, positive = activation in [8] (at 92.4 µM (top of the series)) was 1.42% (inactive).
